The source of these data is PMC7862700, “An all-to-all approach to the identification of sequence-specific readers for epigenetic DNA modifications on cytosine”.

What all share (assay): DAPPL (digital affinity profiling via proximity ligation, sequencing); 10 mM Tris-HCl pH 7.5, 50 mM NaCl, 1 mM DTT, 4% glycerol, room temperature, 30 min; GST-TFs on glutathione beads, 16-mer random dsDNA library, 0.1% formaldehyde crosslink after washing; high values mean tight binding
Conditions in all cases: protein: recombinant; tags: N-terminal GST; dsDNA, one strand shown

One test addresses T1, FLI1 (Homo sapiens, UniProt Q01543 1-452).
T1 sequence: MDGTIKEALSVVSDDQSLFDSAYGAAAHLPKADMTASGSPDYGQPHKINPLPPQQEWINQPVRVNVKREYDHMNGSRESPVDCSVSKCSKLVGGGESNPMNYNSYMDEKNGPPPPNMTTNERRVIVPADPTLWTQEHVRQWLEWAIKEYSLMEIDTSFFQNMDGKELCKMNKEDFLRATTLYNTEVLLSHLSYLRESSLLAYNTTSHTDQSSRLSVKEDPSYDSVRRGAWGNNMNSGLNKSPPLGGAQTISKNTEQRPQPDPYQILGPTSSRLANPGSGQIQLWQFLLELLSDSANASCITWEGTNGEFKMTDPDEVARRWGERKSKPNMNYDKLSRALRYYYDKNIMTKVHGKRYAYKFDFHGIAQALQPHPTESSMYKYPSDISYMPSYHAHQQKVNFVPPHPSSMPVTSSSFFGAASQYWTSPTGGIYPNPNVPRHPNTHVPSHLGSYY
Put shortly:
(§1)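 Beads coated with glutathione captured GST-fused human transcription factors that had been expressed in yeast, and the factors were then given DNA barcodes and pooled with a tag-only sample. The pools were incubated with 200 nmole of a random double-stranded 16-mer DNA library in Tris/NaCl/DTT/glycerol buffer for 30 min at room temperature, washed, crosslinked with 0.1% formaldehyde and proximity-ligated with BsaI/T4 ligase at 37 °C for 1 h. PCR amplification and Illumina NextSeq500 sequencing came last. Binding signal is each hexamer's read frequency for a factor divided by its frequency for the tag-only sample.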

The target in the next test is T2, ELK1 (Homo sapiens, UniProt P19419 1-428).
T2 sequence: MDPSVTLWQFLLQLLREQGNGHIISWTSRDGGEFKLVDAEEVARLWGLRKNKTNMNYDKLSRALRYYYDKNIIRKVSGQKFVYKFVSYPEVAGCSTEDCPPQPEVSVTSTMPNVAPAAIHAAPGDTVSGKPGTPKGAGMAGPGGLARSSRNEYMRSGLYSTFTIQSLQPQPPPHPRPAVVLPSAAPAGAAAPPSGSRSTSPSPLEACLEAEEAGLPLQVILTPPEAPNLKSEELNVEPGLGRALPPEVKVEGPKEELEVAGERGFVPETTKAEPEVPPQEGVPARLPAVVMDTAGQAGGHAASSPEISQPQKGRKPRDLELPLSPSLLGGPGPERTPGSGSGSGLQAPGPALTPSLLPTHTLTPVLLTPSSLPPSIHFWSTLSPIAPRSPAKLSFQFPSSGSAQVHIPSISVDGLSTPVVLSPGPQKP
Put shortly: as §1

The next test addresses T3, GABPA (Homo sapiens, UniProt Q06546 1-454).
T3 sequence: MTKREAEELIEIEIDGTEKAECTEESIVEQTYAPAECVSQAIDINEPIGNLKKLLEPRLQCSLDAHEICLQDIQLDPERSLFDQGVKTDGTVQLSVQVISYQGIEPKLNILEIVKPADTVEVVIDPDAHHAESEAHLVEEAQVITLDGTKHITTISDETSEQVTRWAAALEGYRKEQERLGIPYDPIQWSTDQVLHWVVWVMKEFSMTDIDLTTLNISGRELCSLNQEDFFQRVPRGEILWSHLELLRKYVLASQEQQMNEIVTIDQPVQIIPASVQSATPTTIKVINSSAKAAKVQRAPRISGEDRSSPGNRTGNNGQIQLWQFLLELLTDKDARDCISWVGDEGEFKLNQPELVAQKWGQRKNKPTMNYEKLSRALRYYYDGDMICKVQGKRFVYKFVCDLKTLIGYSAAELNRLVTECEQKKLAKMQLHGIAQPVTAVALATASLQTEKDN
Put shortly: as §1

A further test addresses T4, ERG (Homo sapiens, UniProt P11308 1-479).
T4 sequence: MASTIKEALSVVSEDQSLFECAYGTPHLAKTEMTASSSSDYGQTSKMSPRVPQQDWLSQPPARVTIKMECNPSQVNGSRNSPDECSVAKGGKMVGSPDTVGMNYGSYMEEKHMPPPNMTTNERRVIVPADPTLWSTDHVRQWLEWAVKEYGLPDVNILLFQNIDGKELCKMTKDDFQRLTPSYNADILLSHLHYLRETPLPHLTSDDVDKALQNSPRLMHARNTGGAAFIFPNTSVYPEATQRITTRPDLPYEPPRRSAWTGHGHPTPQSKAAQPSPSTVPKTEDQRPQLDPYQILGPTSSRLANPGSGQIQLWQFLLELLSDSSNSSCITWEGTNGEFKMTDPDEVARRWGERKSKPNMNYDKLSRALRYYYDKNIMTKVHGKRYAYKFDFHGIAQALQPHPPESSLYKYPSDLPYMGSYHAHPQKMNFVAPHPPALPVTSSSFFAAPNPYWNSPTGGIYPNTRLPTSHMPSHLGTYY
The method in brief:
as §1

In a further test the target is ELF1 (Homo sapiens, UniProt P32519 1-619). Put shortly: as §1
In a further test the target is T5, EHF (Homo sapiens, UniProt Q9NZC4 1-300).
T5 sequence: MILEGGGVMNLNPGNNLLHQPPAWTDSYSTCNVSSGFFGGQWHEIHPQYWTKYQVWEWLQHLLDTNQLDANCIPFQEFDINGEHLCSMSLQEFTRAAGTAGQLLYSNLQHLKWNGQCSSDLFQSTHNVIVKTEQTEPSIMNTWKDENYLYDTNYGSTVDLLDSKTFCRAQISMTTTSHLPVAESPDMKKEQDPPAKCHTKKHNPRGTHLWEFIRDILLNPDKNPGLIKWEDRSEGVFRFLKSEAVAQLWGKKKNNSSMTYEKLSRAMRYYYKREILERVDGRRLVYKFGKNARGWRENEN
Put shortly: as §1

The target of another test is SPI1 (Homo sapiens, UniProt P17947 1-270). Put shortly: as §1
Another test addresses SPIB (Homo sapiens, UniProt Q01892 1-262). Put shortly:
as §1

In a further test the target is T6, ELK3 (Homo sapiens, UniProt P41970 1-407).
T6 sequence: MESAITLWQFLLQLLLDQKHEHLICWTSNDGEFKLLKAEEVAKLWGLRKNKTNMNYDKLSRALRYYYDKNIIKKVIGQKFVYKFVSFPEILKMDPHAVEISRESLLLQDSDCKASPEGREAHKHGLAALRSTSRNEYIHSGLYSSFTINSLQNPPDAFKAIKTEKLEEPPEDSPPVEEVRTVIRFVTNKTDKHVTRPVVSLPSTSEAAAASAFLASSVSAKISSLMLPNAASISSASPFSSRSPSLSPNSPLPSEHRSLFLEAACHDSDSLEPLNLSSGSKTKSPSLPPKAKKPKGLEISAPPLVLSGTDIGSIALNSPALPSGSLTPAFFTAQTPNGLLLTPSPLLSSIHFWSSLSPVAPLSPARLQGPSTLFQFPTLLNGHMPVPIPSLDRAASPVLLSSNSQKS
The method in brief:
as §1

In the next test the target is ETV5 (Homo sapiens, UniProt P41161 1-510). Put shortly: as §1
The next test has as its target T7, SPIC (Homo sapiens, UniProt Q8N5J4 1-248).
T7 sequence: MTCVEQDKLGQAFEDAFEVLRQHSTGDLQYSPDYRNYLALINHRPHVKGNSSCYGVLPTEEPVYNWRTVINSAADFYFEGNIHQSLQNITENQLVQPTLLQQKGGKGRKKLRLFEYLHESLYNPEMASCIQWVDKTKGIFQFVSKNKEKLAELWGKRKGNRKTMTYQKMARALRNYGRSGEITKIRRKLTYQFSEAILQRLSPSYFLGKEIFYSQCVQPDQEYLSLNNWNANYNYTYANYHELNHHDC
The method in brief:
as §1

In a further test the target is ELF4 (Homo sapiens, UniProt Q99607 1-663). Put shortly: as §1
In a further test the target is ETV1 (Homo sapiens, UniProt P50549 1-477). Put shortly: as §1
A further test concerns the target T8, ETS2 (Homo sapiens, UniProt P15036 1-469).
T8 sequence: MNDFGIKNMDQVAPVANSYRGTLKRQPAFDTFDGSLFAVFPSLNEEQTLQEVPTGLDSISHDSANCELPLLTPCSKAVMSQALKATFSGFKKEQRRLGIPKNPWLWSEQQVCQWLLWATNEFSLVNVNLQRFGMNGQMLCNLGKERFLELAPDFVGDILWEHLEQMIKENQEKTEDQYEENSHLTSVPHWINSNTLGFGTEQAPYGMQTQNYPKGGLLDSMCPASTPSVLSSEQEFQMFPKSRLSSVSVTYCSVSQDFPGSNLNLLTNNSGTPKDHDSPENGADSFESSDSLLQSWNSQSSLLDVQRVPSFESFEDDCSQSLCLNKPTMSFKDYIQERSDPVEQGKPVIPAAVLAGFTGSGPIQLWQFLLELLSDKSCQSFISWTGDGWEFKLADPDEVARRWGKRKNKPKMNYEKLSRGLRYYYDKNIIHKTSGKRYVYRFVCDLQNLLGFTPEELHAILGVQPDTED
The method in brief: as §1

The target in another test is T9, ELF5 (Homo sapiens, UniProt Q9UKW6-2 1-255).
T9 sequence: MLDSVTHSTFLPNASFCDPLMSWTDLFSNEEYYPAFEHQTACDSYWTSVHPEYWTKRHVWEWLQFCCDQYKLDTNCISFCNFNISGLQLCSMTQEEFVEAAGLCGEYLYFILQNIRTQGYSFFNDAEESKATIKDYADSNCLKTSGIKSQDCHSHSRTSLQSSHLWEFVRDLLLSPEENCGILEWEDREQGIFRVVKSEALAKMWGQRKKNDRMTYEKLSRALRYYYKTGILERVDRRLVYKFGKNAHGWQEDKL
Put shortly: as §1

In the next test the target is T10, ETV3 (Homo sapiens, UniProt P41162-2 1-143).
T10 sequence: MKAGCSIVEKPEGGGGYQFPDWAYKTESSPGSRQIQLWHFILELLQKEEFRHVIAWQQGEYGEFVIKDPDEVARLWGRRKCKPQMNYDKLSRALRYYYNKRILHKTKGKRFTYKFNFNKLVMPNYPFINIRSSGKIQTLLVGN
Put shortly:
as §1

A further test addresses ETV6 (Homo sapiens, UniProt P41212 1-452). Put shortly:
as §1

Sequence of ETV1 (P50549 whole entry): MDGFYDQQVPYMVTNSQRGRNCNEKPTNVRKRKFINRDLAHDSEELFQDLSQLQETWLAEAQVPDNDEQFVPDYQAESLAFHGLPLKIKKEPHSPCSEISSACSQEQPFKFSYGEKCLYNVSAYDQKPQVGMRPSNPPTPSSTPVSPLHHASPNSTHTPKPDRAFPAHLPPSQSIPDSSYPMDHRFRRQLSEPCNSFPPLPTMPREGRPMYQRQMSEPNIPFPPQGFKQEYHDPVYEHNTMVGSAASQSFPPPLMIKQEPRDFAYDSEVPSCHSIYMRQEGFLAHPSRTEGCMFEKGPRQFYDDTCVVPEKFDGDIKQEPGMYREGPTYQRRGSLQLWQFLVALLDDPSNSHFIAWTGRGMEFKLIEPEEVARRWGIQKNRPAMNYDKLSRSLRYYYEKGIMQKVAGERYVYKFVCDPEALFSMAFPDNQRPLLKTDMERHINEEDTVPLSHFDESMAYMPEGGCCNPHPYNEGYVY
Sequence of SPIB (Q01892 whole entry): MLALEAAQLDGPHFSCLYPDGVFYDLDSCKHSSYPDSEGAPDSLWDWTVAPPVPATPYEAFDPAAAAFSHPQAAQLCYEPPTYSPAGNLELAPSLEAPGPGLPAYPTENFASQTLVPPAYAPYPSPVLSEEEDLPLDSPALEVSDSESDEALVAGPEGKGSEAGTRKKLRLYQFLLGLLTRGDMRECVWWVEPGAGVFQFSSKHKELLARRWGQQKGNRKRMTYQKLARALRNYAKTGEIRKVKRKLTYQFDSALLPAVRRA
Sequence of ETV6 (P41212 whole entry): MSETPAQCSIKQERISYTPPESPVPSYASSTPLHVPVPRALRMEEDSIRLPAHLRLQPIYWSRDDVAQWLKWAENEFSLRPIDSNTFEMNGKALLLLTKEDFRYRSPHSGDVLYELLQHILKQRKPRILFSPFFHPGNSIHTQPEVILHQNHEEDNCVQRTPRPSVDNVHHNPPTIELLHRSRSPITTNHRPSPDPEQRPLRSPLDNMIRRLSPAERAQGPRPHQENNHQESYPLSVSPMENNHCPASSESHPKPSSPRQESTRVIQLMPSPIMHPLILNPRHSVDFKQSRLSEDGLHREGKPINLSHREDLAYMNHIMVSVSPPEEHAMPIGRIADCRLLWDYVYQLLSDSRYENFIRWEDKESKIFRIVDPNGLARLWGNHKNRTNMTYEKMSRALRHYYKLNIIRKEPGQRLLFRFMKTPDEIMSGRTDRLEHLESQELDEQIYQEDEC
Sequence of ELF1 (P32519 whole entry): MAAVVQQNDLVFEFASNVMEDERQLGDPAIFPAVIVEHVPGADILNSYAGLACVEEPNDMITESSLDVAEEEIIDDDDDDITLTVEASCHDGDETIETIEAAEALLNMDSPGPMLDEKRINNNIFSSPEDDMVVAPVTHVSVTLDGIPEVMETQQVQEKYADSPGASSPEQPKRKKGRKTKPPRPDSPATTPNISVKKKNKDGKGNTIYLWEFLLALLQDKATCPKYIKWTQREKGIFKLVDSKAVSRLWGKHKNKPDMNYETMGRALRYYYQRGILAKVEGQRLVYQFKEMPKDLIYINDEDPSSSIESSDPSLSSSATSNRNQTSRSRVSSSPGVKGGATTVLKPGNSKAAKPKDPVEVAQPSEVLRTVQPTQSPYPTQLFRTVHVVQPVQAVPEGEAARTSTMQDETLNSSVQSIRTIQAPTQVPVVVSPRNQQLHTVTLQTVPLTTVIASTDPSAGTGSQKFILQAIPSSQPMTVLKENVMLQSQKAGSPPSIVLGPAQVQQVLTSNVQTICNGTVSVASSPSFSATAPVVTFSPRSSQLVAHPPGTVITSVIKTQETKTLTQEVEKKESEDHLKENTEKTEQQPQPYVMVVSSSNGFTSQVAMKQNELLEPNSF
Sequence of ELF4 (Q99607 whole entry): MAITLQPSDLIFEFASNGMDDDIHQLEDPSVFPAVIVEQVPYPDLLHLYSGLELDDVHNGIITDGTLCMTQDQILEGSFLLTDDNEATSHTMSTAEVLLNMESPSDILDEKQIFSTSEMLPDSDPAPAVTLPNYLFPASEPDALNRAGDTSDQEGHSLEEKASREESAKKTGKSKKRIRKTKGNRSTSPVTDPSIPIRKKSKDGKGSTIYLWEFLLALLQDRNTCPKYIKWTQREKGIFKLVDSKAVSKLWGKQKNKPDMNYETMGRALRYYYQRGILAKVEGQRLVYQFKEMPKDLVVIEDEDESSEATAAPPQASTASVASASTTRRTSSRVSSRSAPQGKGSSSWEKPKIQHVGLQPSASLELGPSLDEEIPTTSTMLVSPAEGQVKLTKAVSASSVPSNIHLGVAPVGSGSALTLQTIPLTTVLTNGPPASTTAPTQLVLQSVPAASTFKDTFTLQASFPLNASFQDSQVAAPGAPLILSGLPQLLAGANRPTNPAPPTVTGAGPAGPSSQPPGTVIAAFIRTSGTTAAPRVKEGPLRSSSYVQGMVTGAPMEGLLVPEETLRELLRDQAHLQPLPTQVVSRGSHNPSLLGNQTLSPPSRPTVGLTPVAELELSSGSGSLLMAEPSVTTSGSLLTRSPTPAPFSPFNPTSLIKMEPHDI
Sequence of ETV5 (P41161 whole entry): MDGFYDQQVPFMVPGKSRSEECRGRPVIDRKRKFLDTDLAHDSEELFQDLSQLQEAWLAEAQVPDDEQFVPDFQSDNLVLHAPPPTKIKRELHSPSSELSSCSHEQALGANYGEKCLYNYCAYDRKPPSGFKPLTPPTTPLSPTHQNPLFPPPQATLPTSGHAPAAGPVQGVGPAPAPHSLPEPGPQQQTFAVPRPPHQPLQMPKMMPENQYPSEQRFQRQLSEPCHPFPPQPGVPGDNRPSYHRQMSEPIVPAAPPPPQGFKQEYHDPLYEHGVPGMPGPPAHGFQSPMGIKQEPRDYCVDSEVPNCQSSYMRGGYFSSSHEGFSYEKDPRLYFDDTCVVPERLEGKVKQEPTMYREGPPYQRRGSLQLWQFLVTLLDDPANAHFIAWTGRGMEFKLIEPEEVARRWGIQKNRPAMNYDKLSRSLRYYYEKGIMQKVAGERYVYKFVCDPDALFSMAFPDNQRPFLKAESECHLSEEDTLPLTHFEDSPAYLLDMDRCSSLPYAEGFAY

Take AGTGTC: the binding signal with FLI1 is 1.01 fold enrichment (6-mer frequency, TF over GST control); with ELK1 it was 1.07 fold enrichment (6-mer frequency, TF over GST control); with GABPA, 1.07 fold enrichment (6-mer frequency, TF over GST control); with ERG, 1.08 fold enrichment (6-mer frequency, TF over GST control); with ELF1 it was 1.06 fold enrichment (6-mer frequency, TF over GST control); in the test with EHF, 1.14 fold enrichment (6-mer frequency, TF over GST control). For the same sequence, the binding signal with SPI1 is 1.16 fold enrichment (6-mer frequency, TF over GST control); in the test with SPIB, 1.01 fold enrichment (6-mer frequency, TF over GST control); in the test with ELK3, 1.01 fold enrichment (6-mer frequency, TF over GST control); with ETV5, 1.06 fold enrichment (6-mer frequency, TF over GST control); with SPIC it was 1.11 fold enrichment (6-mer frequency, TF over GST control); with ELF4, 1.07 fold enrichment (6-mer frequency, TF over GST control). Further, the binding signal was 1.02 fold enrichment (6-mer frequency, TF over GST control) with ETV1; 1.09 fold enrichment (6-mer frequency, TF over GST control) with ETS2; 1.15 fold enrichment (6-mer frequency, TF over GST control) in the test with ELF5; 1.07 fold enrichment (6-mer frequency, TF over GST control) with ETV3; 1.01 fold enrichment (6-mer frequency, TF over GST control) in the test with ETV6.
